For seven sequences, binding signal results are on record in article PMC7862700, “An all-to-all approach to the identification of sequence-specific readers for epigenetic DNA modifications on cytosine”.

What all share (test): DAPPL (digital affinity profiling via proximity ligation, sequencing); 10 mM Tris-HCl pH 7.5, 50 mM NaCl, 1 mM DTT, 4% glycerol, room temperature, 30 min; GST-TFs on glutathione beads, 16-mer random dsDNA library, 0.1% formaldehyde crosslink after washing; high values mean tight binding
Conditions in all cases: protein: recombinant; tags: N-terminal GST; dsDNA, one strand shown

One experiment addresses T1, FLI1 (Homo sapiens, UniProt Q01543 1-452).
T1 sequence: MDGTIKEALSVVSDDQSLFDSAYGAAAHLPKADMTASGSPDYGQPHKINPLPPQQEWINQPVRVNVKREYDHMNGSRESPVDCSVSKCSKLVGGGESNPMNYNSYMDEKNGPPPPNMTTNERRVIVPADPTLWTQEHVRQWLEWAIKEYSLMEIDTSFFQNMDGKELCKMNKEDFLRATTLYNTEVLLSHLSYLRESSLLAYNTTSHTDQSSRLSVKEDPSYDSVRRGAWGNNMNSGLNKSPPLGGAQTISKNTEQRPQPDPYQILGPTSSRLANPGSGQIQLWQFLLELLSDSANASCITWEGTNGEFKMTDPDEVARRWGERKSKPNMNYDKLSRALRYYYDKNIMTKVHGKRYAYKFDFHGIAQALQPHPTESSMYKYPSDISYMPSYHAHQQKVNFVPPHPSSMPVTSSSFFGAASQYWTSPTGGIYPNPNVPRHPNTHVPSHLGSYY
The procedure, abridged: (§1)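 Binding signal is given per hexamer as its read frequency for a factor divided by its frequency in the tag-only sample. GST-fused human transcription factors were expressed in yeast, captured on glutathione beads, barcoded with DNA and pooled with that sample, then incubated with 200 nmole of a 16-mer random double-stranded DNA library in Tris/NaCl/DTT/glycerol buffer for 30 min at room temperature. The pools were then washed, crosslinked, proximity-ligated, amplified by PCR and sequenced on an Illumina NextSeq500.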

The target in another experiment is T2, ELK1 (Homo sapiens, UniProt P19419 1-428).
T2 sequence: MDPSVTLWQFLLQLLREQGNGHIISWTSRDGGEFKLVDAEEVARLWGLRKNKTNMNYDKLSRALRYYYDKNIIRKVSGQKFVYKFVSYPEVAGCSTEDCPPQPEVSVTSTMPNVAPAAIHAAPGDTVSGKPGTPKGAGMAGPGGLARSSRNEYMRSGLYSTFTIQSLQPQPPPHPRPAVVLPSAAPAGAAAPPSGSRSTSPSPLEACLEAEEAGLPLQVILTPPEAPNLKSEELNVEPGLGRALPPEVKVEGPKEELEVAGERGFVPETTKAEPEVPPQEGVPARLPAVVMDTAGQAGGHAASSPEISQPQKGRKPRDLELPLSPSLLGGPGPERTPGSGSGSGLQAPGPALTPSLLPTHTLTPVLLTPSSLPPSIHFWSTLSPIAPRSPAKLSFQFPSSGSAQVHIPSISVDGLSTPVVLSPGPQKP
An outline of the steps:
as §1

For another experiment, the target named is T3, GABPA (Homo sapiens, UniProt Q06546 1-454).
T3 sequence: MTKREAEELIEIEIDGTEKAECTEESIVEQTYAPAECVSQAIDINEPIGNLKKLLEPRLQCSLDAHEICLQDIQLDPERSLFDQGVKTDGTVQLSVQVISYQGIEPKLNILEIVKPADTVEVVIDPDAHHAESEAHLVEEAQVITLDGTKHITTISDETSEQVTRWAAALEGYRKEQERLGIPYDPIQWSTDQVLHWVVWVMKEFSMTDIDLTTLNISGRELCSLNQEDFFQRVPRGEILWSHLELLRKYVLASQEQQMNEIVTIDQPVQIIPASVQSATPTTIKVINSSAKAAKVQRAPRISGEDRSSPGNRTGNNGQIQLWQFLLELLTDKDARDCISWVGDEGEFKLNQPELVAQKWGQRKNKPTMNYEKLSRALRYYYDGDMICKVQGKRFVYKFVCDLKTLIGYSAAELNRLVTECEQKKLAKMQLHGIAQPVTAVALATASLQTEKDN
An outline of the steps: as §1

For a further experiment, the target named is T4, ERG (Homo sapiens, UniProt P11308 1-479).
T4 sequence: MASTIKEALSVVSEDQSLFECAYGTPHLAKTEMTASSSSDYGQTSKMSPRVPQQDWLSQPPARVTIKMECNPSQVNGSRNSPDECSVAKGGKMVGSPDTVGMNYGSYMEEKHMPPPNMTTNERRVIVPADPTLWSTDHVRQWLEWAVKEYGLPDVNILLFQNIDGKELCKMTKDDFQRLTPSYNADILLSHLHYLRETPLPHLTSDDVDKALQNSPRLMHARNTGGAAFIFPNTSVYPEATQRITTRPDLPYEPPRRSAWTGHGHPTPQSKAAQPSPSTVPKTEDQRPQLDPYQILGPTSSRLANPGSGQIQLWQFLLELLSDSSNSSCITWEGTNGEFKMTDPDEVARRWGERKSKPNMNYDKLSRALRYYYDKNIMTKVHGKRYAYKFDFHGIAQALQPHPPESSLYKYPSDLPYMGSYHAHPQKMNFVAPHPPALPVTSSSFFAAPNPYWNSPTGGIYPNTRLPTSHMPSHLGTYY
An outline of the steps: as §1

The target of the next experiment is ELF1 (Homo sapiens, UniProt P32519 1-619). The procedure, abridged: as §1
ELF1, sequence (P32519 whole entry): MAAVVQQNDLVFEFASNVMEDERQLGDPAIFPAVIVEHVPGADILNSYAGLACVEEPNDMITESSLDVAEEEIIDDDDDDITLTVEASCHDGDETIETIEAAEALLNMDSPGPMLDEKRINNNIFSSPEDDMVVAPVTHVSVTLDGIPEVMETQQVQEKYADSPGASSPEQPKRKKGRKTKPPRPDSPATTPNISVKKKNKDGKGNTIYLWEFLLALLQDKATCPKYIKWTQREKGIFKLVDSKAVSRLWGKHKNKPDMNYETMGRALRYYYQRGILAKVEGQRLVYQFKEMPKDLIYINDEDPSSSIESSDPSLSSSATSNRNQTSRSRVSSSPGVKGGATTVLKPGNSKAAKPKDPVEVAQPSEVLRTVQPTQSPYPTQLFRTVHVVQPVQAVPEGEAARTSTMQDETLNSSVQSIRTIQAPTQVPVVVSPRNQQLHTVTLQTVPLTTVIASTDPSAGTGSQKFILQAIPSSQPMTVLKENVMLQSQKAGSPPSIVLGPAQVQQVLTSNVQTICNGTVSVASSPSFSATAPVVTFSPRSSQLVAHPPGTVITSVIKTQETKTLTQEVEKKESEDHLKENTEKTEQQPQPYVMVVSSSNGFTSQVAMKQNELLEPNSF
Another experiment has as its target T5, EHF (Homo sapiens, UniProt Q9NZC4 1-300).
T5 sequence: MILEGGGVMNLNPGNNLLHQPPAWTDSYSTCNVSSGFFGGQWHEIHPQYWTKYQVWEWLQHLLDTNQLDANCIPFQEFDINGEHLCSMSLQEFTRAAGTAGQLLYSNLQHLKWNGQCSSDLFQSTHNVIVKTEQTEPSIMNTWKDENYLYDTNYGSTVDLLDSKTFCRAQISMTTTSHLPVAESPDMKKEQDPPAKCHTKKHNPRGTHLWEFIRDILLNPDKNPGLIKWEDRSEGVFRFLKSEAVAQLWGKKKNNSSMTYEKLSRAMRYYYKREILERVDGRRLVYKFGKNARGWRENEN
The procedure, abridged:
as §1

For another experiment, the target named is SPI1 (Homo sapiens, UniProt P17947 1-270). The procedure, abridged:
as §1

The next experiment has as its target SPIB (Homo sapiens, UniProt Q01892 1-262). An outline of the steps:
as §1

For another experiment, the target named is T6, ELK3 (Homo sapiens, UniProt P41970 1-407).
T6 sequence: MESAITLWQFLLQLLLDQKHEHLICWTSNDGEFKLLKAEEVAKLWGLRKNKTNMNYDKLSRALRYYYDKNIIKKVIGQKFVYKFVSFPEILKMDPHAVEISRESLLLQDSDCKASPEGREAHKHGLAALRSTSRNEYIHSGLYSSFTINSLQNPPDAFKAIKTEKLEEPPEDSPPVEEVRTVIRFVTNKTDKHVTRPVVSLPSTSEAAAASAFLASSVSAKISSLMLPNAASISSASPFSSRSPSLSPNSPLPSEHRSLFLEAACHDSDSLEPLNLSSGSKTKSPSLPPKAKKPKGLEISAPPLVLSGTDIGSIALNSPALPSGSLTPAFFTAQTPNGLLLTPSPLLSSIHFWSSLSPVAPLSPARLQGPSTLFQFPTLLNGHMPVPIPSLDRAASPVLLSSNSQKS
The procedure, abridged:
as §1

SPIB, sequence (Q01892 whole entry): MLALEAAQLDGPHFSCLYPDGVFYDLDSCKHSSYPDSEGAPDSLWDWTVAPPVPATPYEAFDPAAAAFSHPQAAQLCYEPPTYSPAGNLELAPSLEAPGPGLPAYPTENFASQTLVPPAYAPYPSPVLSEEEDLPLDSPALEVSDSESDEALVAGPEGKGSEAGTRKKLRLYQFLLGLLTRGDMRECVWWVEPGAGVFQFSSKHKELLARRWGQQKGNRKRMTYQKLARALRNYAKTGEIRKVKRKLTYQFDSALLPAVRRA

Take ACGTTC: the binding signal is 1.31 fold enrichment (6-mer frequency, TF over GST control) in the experiment with FLI1; 1.45 fold enrichment (6-mer frequency, TF over GST control) with ELK1; 1.33 fold enrichment (6-mer frequency, TF over GST control) in the experiment with GABPA; 1.39 fold enrichment (6-mer frequency, TF over GST control) with ERG; 1.4 fold enrichment (6-mer frequency, TF over GST control) with ELF1; 1.3 fold enrichment (6-mer frequency, TF over GST control) with EHF. Also, the binding signal with SPI1 is 1.29 fold enrichment (6-mer frequency, TF over GST control); in the experiment with SPIB it was 1.37 fold enrichment (6-mer frequency, TF over GST control); with ELK3 it was 1.38 fold enrichment (6-mer frequency, TF over GST control).
For the sequence CCTCAG, the binding signal was 1.17 fold enrichment (6-mer frequency, TF over GST control) with FLI1; 1.23 fold enrichment (6-mer frequency, TF over GST control) with ELK1; 1.35 fold enrichment (6-mer frequency, TF over GST control) with GABPA; 1.21 fold enrichment (6-mer frequency, TF over GST control) with ERG; 1.27 fold enrichment (6-mer frequency, TF over GST control) with ELF1; 1.17 fold enrichment (6-mer frequency, TF over GST control) in the experiment with EHF. Also, the binding signal was 1.17 fold enrichment (6-mer frequency, TF over GST control) with SPI1; 1.35 fold enrichment (6-mer frequency, TF over GST control) with SPIB; 1.24 fold enrichment (6-mer frequency, TF over GST control) in the experiment with ELK3.
Turning to ACGCCT, the binding signal was 1.16 fold enrichment (6-mer frequency, TF over GST control) with FLI1; 1.24 fold enrichment (6-mer frequency, TF over GST control) in the experiment with ELK1; 1.21 fold enrichment (6-mer frequency, TF over GST control) with GABPA; 1.2 fold enrichment (6-mer frequency, TF over GST control) with ERG; 1.29 fold enrichment (6-mer frequency, TF over GST control) in the experiment with ELF1; 1.12 fold enrichment (6-mer frequency, TF over GST control) with EHF. Besides, the binding signal was 1.14 fold enrichment (6-mer frequency, TF over GST control) with SPI1; 1.2 fold enrichment (6-mer frequency, TF over GST control) in the experiment with SPIB; 1.21 fold enrichment (6-mer frequency, TF over GST control) in the experiment with ELK3.
Turning to AAAATC, the binding signal with FLI1 was 1.16 fold enrichment (6-mer frequency, TF over GST control); with ELK1, 1.11 fold enrichment (6-mer frequency, TF over GST control); in the experiment with GABPA, 1.22 fold enrichment (6-mer frequency, TF over GST control); with ERG, 1.18 fold enrichment (6-mer frequency, TF over GST control); with ELF1, 1.15 fold enrichment (6-mer frequency, TF over GST control); with EHF it was 1.2 fold enrichment (6-mer frequency, TF over GST control). In addition, the binding signal is 1.14 fold enrichment (6-mer frequency, TF over GST control) with SPI1; 1.17 fold enrichment (6-mer frequency, TF over GST control) with SPIB; 1.1 fold enrichment (6-mer frequency, TF over GST control) with ELK3.
Turning to AACTAC, the binding signal with FLI1 was 1.42 fold enrichment (6-mer frequency, TF over GST control); with ELK1, 1.42 fold enrichment (6-mer frequency, TF over GST control); in the experiment with GABPA, 1.49 fold enrichment (6-mer frequency, TF over GST control); in the experiment with ERG, 1.5 fold enrichment (6-mer frequency, TF over GST control); with ELF1, 1.45 fold enrichment (6-mer frequency, TF over GST control); in the experiment with EHF, 1.43 fold enrichment (6-mer frequency, TF over GST control). The binding signal with SPI1 is 1.47 fold enrichment (6-mer frequency, TF over GST control); in the experiment with SPIB, 1.47 fold enrichment (6-mer frequency, TF over GST control); with ELK3 it was 1.48 fold enrichment (6-mer frequency, TF over GST control).
On to ATATAC, for which the binding signal with FLI1 was 1.13 fold enrichment (6-mer frequency, TF over GST control); with ELK1, 1.24 fold enrichment (6-mer frequency, TF over GST control); with GABPA, 1.2 fold enrichment (6-mer frequency, TF over GST control); in the experiment with ERG, 1.18 fold enrichment (6-mer frequency, TF over GST control); with ELF1, 1.14 fold enrichment (6-mer frequency, TF over GST control); with EHF it was 1.22 fold enrichment (6-mer frequency, TF over GST control). In addition, the binding signal in the experiment with SPI1 was 1.19 fold enrichment (6-mer frequency, TF over GST control); with SPIB, 1.21 fold enrichment (6-mer frequency, TF over GST control); in the experiment with ELK3, 1.27 fold enrichment (6-mer frequency, TF over GST control).
On to TTTAAG, for which the binding signal is 1.3 fold enrichment (6-mer frequency, TF over GST control) with FLI1; 1.33 fold enrichment (6-mer frequency, TF over GST control) with ELK1; 1.38 fold enrichment (6-mer frequency, TF over GST control) in the experiment with GABPA; 1.33 fold enrichment (6-mer frequency, TF over GST control) in the experiment with ERG; 1.34 fold enrichment (6-mer frequency, TF over GST control) with ELF1; 1.27 fold enrichment (6-mer frequency, TF over GST control) in the experiment with EHF. Besides, the binding signal is 1.42 fold enrichment (6-mer frequency, TF over GST control) with SPI1; 1.31 fold enrichment (6-mer frequency, TF over GST control) with SPIB; 1.46 fold enrichment (6-mer frequency, TF over GST control) in the experiment with ELK3.
